Assay [1] can be described thus: TOX21_p53_BLA_p2_viability: Viability Assessment in the Tox21 HCT-116 p53 Agonism Beta-lactamase Assay, Phase 2 (AID 2283591).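 Note: compound exposure lasted 16 h at 37 °C; actives lower the ATP signal meaning cytotoxicity.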 A digest of the protocol: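 HCT116 p53-bla cells, 4000/well, dosed after 5 h plating (217-fold dilution of DMSO stocks) and incubated 16 h at 37C. Viability taken as cellular ATP by CellTiter-Glo luminescence after 30 min RT; signal loss marks cytotoxicity.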

The target of assay [2] is Cellular tumor antigen p53 (Homo sapiens) (UniProt P04637). The assay can be described thus: TOX21_p53_BLA_p2_ratio: Tox21 HCT-116 p53 Agonism Beta-lactamase Assay, Ratio, Phase 2 (AID 2283592). Put shortly: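 HCT-116 cells with p53-responsive beta-lactamase reporter, 4000 cells/well, preincubated 5 h, then compound in DMSO (217-fold dilution) for 16 h at 37C. CCF4-AM substrate 2 h at room temperature; 460/530 nm emission ratio fitted upward versus DMSO.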

Assay [3] can be described thus: TOX21_p53_BLA_p3_viability: Viability Assessment in the Tox21 HCT-116 p53 Agonism Beta-lactamase Assay, Phase 3 (AID 2283593).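 Note: cells exposed to compound for 16 h before reading.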 A digest of the protocol: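 HCT116 cells, 4000/well, dosed 5 h after plating by pin transfer (217-fold dilution from DMSO stock) and incubated 16 h at 37C, 5% CO2. Viability read as ATP luminescence with CellTiter-Glo after 30 min at room temperature.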

The nature of assay [4]: TOX21_p53_BLA_p4_viability: Viability Assessment in the Tox21 HCT-116 p53 Agonism Beta-lactamase Assay, Phase 4 (AID 2283597).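 Note: hits lower the luminescence signal meaning cytotoxicity.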 Put shortly:
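HCT-116 p53-bla cells, 4000/well, dosed after 5 h attachment and incubated 16 h at 37 °C, 5% CO2. Viability from CellTiter-Glo ATP luminescence after 30 min at room temperature, taken after the beta-lactamase read; loss of signal indicates cytotoxicity.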

Assay [5] is described as follows: TOX21_p53_BLA_p5_viability: Viability Assessment in the Tox21 HCT-116 p53 Agonism Beta-lactamase Assay, Phase 5 (AID 2283600). A digest of the protocol: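 HCT-116 p53 beta-lactamase reporter cells, 4000/well, were exposed to compound (pin transfer, 217-fold dilution) for 16 hours at 37C. Cellular ATP was read by CellTiter-Glo luminescence after 30 min at room temperature.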

In assay [6] the target is Cellular tumor antigen p53 (Homo sapiens) (UniProt P04637). The assay can be described thus: TOX21_p53_BLA_p4_ratio: Tox21 HCT-116 p53 Agonism Beta-lactamase Assay, Ratio, Phase 4 (AID 2283601). Put shortly:
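HCT-116 p53 beta-lactamase reporter cells (4000/well) preincubated 5 h, then compound (217-fold dilution of DMSO stock) for 16 h at 37C. CCF4-AM substrate added 2 h at room temperature; 460/530 nm emission ratio fitted upward versus DMSO.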

Assay [7] is described as follows: ACEA_ER_AUC_viability: ACEA Biosciences xCELLigence Real-Time Cell Analysis on Estrogen Receptor Agonism for Viability (AID 2283782).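 Note: continuous compound exposure with impedance area under curve over 80 h; hit means loss of impedance signal meaning reduced cell growth or viability.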 Put shortly:
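T47D cells preconditioned in phenol red-free RPMI with charcoal-stripped FBS, then dosed with 8-point 1:4 series from 100 uM (up to 0.5% DMSO). Impedance monitored up to ~80 h; area-under-curve loss versus DMSO taken as viability.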

Assay [8] addresses Cellular tumor antigen p53 (Homo sapiens) (UniProt P04637). The assay can be described thus: TOX21_p53_BLA_p5_ratio: Tox21 HCT-116 p53 Agonism Beta-lactamase Assay, Ratio, Phase 5 (AID 2283599). Put shortly:
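HCT-116 p53-bla cells (4000/well) plated 5 h, dosed with compound (217-fold DMSO dilution) for 16 h at 37 C; CCF4-AM substrate 2 h at room temperature. Activity is the 460/530 nm emission ratio (405 nm excitation), fitted in gain-of-signal direction versus DMSO.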

A short description of assay [9]: CCTE_Harrill_HTTr_Viability_MCF7: CCTE's 6-hour Cell Viability Assessment for the High-Throughput Transcriptomics (HTTr) Platform, in MCF-7 cells cultured in DMEM + 10% fetal bovine serum, Harrill Lab (AID 2284010; active = hit-call score of the fitted dose curve at least 0.9, where 1 is the maximum; inactive = score below 0.9). Put shortly:
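Viability measured through PI dye exclusion by high-content imaging at 6 h post-dosing.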

A short description of assay [10]: CCTE_Harrill_HTTr_Apoptosis_MCF7: CCTE's 6-hour Apoptosis Assessment for the High-Throughput Transcriptomics (HTTr) Platform, in MCF-7 cells cultured in DMEM + 10% fetal bovine serum, Harrill Lab (AID 2284011; active = hit-call score of the fitted dose curve at least 0.9, where 1 is the maximum; inactive = score below 0.9). Put shortly:
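MCF-7 cells in DMEM + 10% FBS exposed 6 h to chemicals over an eight-point dilution series. Caspase-3/7 activation imaged by high-content CellEvent Green staining; fitted bidirectionally versus DMSO.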

29 molecules from PubChem BioAssay (EPA / NIEHS) can be followed below.

Inconclusive results are not listed. Calls of active or inactive are those of the source. Rule for the calls, unless noted: active = hit-call score of the fitted dose curve at least 0.9, where 1 is the maximum; inconclusive = response in the unintended direction; inactive = score below 0.9. Where a SMILES comes first, the peptide text is derived from it. Bridges are numbered along the chain shown (N, C = ends). [ ]: non-standard residue; d: D form. Orn = NCCC[C@H](N)C(=O)O; Mpa = O=C(O)CCS

For orientation: AC50 means the concentration giving half of the maximal activity seen.

Chain of Cellular tumor antigen p53 (Homo sapiens) (P04637 whole entry, looked up): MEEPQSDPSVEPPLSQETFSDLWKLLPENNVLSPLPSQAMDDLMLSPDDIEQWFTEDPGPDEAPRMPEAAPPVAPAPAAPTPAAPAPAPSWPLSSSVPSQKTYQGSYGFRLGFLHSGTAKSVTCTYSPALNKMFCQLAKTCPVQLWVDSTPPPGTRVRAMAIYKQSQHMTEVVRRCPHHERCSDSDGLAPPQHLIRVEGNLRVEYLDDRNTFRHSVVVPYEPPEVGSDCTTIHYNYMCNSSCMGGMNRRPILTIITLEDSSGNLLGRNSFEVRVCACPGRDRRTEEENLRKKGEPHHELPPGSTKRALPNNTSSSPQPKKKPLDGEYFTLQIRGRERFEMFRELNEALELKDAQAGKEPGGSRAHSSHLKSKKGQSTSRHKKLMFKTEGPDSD

As to `CCOC(C)(C)C`, the molecule was classed as inactive in assay [1], in assay [2], in assay [3], in assay [4], in [5] and in assay [6].
For the molecule `CCN1CCC[C@H]1CNC(=O)c1cc(S(N)(=O)=O)ccc1OC`, the molecule was classed as inactive in assay [1], in assay [2], in assay [3], in assay [4] and in assay [5].
As for `C=C(C)C(=O)OCCNC(C)(C)C`, the outcome in assay [1], in assay [2], in assay [3], in [4], in assay [5] and in [7] was inactive.
For the molecule `C=C(C)C(=O)OCCCCCCCCCCCCC`, the molecule was classed as inactive in [1], in assay [2], in [3], in assay [4], in assay [5] and in [6].
As to `CCOC(=O)[C@H](CCc1ccccc1)N[C@@H](C)C(=O)N(CC(=O)O)C1Cc2ccccc2C1`, the molecule was classed as inactive in [1], in [2], in [3], in assay [5] and in assay [6]. Besides, the AC50 in [4] was 7.13 µM (active).
Consider `NC(=O)COCCN1CCN(C(c2ccccc2)c2ccc(Cl)cc2)CC1` (stereo unspecified), for which the outcome in assay [1], in assay [2], in [3], in assay [4], in assay [5] and in [6] was inactive.
As to `CNCC(O)c1ccc(OC(=O)C(C)(C)C)c(OC(=O)C(C)(C)C)c1` (stereo unspecified), the molecule was classed as inactive in assay [1], in assay [2], in assay [3], in assay [4], in [5] and in assay [6].
In the case of `CCC(=O)c1ccc2c(c1)N(CCCN1CCN(CCO)CC1)c1ccccc1S2`, the molecule was classed as inactive in assay [1], in [2], in [3], in assay [5] and in assay [6]. Also, the AC50 in [4] is 33.3 µM (active).
On to `O=C1OC2(c3ccc(O)cc3Oc3cc(O)ccc32)c2ccc(N=C=S)cc21`, for which the result in [1], in [2], in assay [3], in assay [4], in assay [5] and in [6] was inactive.
As for `CCOc1ccc(C[C@H]2NC(=O)CCSSC[C@@H](C(=O)N3CCC[C@H]3C(=O)N[C@@H](CCCN)C(=O)NCC(N)=O)NC(=O)[C@H](CC(N)=O)NC(=O)[C@H]([C@@H](C)O)NC(=O)[C@H]([C@@H](C)CC)NC2=O)cc1` ([Mpa][dY](Et)ITNCP[Orn]G-NH2; disulfide 1-6), the outcome in [1], in [2], in [3], in assay [4], in [5] and in assay [6] was inactive.
Consider `C=C[C@]1(C)C[C@@H](OC(=O)CSCCN(CC)CC)[C@]2(C)[C@H](C)CC[C@]3(CCC(=O)[C@H]32)[C@@H](C)[C@@H]1O`, for which the molecule was called inactive in assay [1], in [2], in assay [3], in assay [4] and in [5].
For the molecule `O=C(CCCN1CCC(C(=O)c2ccc(F)cc2)CC1)c1ccc(F)cc1`, the result in assay [1], in assay [2], in assay [3], in [4], in [5] and in assay [6] was inactive.
Regarding `O=Cc1ccc([N+](=O)[O-])cc1`, the outcome in [1], in assay [2], in assay [3], in assay [4], in assay [8] and in assay [6] was inactive.
Take `O=c1cc[nH]c(=O)[nH]1`: the molecule was called inactive in [1], in assay [2], in assay [3], in assay [4], in assay [5] and in assay [6].
As to `COC(=O)C1CC(=O)C(C(=O)OC)CC1=O` (stereo unspecified), the call in assay [1], in assay [2], in assay [3], in assay [4] and in assay [6] was inactive.
For `CCN(CC)Cc1cc(Nc2ccnc3cc(Cl)ccc23)ccc1O`, the outcome in assay [1], in assay [2], in [3], in assay [4], in assay [5] and in assay [6] was inactive.
Take `CCCc1cc(C(N)=S)ccn1`: the call in [1], in assay [2], in assay [3], in [4] and in assay [5] was inactive.
Take `O=C(c1ccccc1)c1cc(Cl)ccc1O`: the molecule was called inactive in assay [1], in assay [2], in assay [3], in assay [4], in [8] and in assay [6].
In the case of `CC(C)(C)OC(=O)c1cccc(N)c1`, the result in assay [1], in assay [2], in [3], in assay [4], in assay [8] and in assay [6] was inactive.
Take `Oc1ccc2c(c1)OCO2`: the result in assay [1], in assay [2], in assay [3], in [4], in assay [5] and in assay [6] was inactive.
With `O=C(O)CCCc1c[nH]c2ccccc12`, the molecule was called inactive in [1], in [2], in assay [3], in assay [4], in assay [5] and in assay [6]. The result in [7], in assay [9] and in assay [10] was inactive.
As for `O=C(OCCO)c1ccccc1O`, the call in assay [1], in assay [2], in assay [3], in [4] and in assay [6] was inactive.
With `CC(C)(Oc1ccc(C2CCCc3ccccc32)cc1)C(=O)O` (stereo unspecified), the molecule was called inactive in assay [1], in [2], in assay [3], in assay [4] and in [5].
Regarding `CNCCC=C1c2ccccc2CCc2ccccc21`, the molecule was classed as inactive in assay [1], in assay [2], in [3], in [5] and in assay [6]. Moreover, in [4], the AC50 is 35.8 µM (active).
On to `Nc1ccc2ccccc2c1S(=O)(=O)O`, for which the molecule was called inactive in assay [1], in assay [2], in assay [3], in [8], in assay [5] and in assay [6].
In the case of `CC(C)CCC[C@@H](C)[C@H]1CC[C@H]2[C@@H]3CC=C4C[C@@H](O)CC[C@]4(C)[C@H]3CC[C@]12C`, the outcome in [1], in assay [2], in assay [3], in assay [8] and in [6] was inactive.
`O=C(O)c1ccccc1S`: the outcome in assay [1], in [2], in assay [3] and in assay [8] was inactive.
As for `CCCCCCCCCCCCOC(=O)c1ccc(O)cc1`, the call in assay [1], in assay [2], in assay [3], in assay [8] and in [6] was inactive.
Regarding `CCCOCCOCCO`, the molecule was classed as inactive in assay [1], in [2], in [3], in assay [8] and in assay [6].
